Tests used:
[1] = biological target: Mitogen-activated protein kinase kinase kinase kinase 4 (Homo sapiens) (UniProt O95819); details: at 1 µM;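 further: reported figure is an averaged inhibition value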
[2] = biological target: Dual specificity mitogen-activated protein kinase kinase 1 (Homo sapiens) (UniProt Q02750); details: at 0.1 µM
[3] = biological target: Dual specificity mitogen-activated protein kinase kinase 1 (Homo sapiens) (UniProt Q02750); details: at 1 µM
[4] = biological target: Misshapen-like kinase 1 (Homo sapiens) (UniProt Q8N4C8); details: at 0.1 µM
[5] = biological target: Misshapen-like kinase 1 (Homo sapiens) (UniProt Q8N4C8); details: at 1 µM
[6] = biological target: T1, Serine/threonine-protein kinase 4 (Homo sapiens) (UniProt Q13043); details: at 0.1 µM
T1 sequence (whole entry): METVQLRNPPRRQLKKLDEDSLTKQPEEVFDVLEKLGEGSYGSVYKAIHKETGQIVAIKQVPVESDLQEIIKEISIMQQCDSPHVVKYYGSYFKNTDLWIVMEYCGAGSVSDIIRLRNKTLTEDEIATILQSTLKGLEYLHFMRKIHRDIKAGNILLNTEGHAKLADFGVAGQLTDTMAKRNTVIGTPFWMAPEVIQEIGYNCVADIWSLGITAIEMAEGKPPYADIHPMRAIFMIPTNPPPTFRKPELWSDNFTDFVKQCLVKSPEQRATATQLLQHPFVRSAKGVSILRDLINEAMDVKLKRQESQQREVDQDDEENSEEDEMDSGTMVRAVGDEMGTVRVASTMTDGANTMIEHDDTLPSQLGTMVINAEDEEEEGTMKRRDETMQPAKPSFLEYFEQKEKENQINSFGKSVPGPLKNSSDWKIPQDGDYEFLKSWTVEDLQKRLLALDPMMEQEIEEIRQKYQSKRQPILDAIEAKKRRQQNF

[7] = biological target: T1, Serine/threonine-protein kinase 4 (Homo sapiens); details: at 1 µM
[8] = biological target: T2, Serine/threonine-protein kinase 3 (Homo sapiens) (UniProt Q13188); details: at 0.1 µM
T2 sequence (whole entry): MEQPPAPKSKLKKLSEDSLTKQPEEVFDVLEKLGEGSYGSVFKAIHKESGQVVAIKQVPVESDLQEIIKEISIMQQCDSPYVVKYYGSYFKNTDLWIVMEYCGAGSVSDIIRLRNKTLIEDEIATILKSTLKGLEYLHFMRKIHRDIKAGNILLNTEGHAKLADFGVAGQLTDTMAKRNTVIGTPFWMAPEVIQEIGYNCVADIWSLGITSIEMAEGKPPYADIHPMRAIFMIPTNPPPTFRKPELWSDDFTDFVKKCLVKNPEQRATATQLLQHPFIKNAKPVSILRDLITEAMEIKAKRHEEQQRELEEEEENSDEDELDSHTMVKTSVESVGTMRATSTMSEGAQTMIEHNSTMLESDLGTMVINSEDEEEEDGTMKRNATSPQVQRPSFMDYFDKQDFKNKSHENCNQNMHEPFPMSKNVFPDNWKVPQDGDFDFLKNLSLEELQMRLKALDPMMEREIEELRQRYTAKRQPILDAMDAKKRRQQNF

[9] = biological target: T2, Serine/threonine-protein kinase 3 (Homo sapiens); details: at 1 µM
[10] = biological target: Serine/threonine-protein kinase 26 (Homo sapiens) (UniProt Q9P289); details: at 0.1 µM
[11] = biological target: Serine/threonine-protein kinase 26 (Homo sapiens) (UniProt Q9P289); details: at 1 µM
[12] = biological target: Serine/threonine-protein kinase PAK 1 (Homo sapiens) (UniProt Q13153); details: at 0.1 µM
[13] = biological target: Serine/threonine-protein kinase PAK 1 (Homo sapiens) (UniProt Q13153); details: at 1 µM
[14] = biological target: Serine/threonine-protein kinase PAK 2 (Homo sapiens) (UniProt Q13177); details: at 0.1 µM
[15] = biological target: Serine/threonine-protein kinase PAK 2 (Homo sapiens) (UniProt Q13177); details: at 1 µM
[16] = biological target: Serine/threonine-protein kinase PAK 3 (Homo sapiens) (UniProt O75914); details: at 0.1 µM
[17] = biological target: Serine/threonine-protein kinase PAK 3 (Homo sapiens) (UniProt O75914); details: at 1 µM
[18] = biological target: Serine/threonine-protein kinase PAK 5 (Homo sapiens) (UniProt Q9P286); details: at 0.1 µM
[19] = biological target: Serine/threonine-protein kinase PAK 5 (Homo sapiens) (UniProt Q9P286); details: at 1 µM
[20] = biological target: Serine/threonine-protein kinase PAK 6 (Homo sapiens) (UniProt Q9NQU5); details: at 0.1 µM;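 further: mean PAK6 inhibition reported from the GSK PKIS screen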

Sequence of Serine/threonine-protein kinase 26 (Homo sapiens) (Q9P289 2-416 limits assumed): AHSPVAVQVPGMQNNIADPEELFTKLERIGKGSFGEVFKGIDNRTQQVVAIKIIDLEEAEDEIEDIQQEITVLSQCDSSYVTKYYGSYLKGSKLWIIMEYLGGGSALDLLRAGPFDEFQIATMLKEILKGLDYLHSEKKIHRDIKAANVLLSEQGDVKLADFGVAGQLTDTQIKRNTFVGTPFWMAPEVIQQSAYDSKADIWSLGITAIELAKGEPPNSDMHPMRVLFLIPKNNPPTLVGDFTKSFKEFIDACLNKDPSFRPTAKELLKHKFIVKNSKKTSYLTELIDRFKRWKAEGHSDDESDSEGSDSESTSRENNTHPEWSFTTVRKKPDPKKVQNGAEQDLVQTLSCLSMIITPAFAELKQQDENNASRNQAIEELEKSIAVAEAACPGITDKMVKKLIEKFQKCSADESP
Sequence of Mitogen-activated protein kinase kinase kinase kinase 4 (Homo sapiens) (O95819 2-1239 limits assumed): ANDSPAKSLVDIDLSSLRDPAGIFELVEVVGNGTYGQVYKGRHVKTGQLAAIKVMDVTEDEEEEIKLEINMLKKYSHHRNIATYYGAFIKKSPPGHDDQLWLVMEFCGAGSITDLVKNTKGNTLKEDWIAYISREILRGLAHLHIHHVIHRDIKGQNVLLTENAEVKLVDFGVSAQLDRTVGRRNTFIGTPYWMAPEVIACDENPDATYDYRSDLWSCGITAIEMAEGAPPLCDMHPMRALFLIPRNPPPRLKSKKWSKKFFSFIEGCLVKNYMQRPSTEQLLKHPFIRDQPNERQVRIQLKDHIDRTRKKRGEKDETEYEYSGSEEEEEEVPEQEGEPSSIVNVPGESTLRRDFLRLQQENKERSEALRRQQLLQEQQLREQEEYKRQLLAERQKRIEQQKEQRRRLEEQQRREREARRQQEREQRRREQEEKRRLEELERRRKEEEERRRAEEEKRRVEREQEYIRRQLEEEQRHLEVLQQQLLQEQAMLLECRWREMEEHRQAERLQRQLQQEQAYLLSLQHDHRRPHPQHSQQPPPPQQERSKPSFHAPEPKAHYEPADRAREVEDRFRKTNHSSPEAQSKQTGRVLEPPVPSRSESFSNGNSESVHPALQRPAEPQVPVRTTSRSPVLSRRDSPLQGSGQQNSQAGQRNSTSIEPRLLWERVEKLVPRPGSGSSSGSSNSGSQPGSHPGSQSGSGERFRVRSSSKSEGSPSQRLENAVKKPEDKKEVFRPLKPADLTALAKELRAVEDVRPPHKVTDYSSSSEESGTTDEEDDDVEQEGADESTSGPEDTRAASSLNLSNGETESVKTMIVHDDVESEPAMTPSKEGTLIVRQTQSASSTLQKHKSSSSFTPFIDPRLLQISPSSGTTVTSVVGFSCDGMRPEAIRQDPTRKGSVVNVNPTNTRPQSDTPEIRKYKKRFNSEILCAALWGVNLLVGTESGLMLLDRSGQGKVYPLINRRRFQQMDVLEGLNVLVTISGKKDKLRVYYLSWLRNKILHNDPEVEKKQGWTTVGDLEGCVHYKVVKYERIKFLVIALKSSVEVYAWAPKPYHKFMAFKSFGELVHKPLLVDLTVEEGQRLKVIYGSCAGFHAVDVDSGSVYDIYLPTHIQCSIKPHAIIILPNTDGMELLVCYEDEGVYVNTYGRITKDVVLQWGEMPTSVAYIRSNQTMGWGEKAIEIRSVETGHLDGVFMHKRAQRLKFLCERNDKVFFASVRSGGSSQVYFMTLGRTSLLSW
Sequence of Serine/threonine-protein kinase PAK 1 (Homo sapiens) (Q13153 whole entry): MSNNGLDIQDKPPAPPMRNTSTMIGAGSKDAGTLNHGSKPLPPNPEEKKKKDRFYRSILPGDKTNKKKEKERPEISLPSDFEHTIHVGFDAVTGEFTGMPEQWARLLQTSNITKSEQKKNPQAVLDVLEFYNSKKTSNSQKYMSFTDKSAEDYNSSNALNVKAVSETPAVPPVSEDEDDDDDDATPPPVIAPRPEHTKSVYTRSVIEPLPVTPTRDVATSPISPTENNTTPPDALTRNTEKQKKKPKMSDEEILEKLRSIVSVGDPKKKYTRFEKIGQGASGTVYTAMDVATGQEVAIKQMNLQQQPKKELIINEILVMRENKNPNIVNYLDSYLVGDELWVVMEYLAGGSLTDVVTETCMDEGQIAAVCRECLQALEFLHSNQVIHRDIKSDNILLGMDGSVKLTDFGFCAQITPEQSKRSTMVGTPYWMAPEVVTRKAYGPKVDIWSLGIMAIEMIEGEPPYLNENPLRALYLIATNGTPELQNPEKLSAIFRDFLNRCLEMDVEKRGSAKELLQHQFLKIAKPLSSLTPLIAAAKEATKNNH
Sequence of Serine/threonine-protein kinase PAK 5 (Homo sapiens) (Q9P286 whole entry, looked up): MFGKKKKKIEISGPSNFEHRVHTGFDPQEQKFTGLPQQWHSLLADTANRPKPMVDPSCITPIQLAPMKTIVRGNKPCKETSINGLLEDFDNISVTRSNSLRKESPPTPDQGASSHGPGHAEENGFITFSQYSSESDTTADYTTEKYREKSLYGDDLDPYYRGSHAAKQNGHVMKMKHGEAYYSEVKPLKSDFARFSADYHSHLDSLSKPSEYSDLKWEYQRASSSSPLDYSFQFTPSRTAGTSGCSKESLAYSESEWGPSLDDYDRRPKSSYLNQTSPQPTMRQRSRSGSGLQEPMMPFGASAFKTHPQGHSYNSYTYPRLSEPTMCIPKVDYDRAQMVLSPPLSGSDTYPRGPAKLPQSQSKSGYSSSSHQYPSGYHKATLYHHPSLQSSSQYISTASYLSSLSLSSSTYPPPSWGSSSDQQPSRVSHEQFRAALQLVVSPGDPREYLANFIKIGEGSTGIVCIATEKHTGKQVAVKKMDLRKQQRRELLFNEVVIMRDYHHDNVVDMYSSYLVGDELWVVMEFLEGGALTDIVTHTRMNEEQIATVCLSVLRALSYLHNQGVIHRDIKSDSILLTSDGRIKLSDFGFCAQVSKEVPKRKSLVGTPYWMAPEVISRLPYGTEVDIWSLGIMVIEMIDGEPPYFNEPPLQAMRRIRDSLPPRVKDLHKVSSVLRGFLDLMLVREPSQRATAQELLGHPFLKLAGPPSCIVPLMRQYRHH
Sequence of Serine/threonine-protein kinase PAK 3 (Homo sapiens) (O75914 whole entry, looked up): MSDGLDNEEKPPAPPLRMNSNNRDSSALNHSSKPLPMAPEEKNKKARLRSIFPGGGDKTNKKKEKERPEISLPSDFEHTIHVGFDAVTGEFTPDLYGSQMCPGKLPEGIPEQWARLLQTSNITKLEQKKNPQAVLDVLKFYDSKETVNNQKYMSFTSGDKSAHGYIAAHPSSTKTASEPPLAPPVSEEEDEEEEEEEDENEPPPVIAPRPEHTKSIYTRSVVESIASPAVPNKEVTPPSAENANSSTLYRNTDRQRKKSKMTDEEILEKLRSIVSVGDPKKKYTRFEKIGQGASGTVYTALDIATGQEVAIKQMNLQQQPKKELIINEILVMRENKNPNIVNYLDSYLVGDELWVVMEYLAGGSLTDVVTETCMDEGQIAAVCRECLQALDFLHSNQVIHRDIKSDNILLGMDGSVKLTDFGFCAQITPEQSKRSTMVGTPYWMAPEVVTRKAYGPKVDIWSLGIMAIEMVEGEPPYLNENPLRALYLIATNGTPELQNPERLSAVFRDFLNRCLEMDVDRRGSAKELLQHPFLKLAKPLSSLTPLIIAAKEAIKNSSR
Sequence of Dual specificity mitogen-activated protein kinase kinase 1 (Homo sapiens) (Q02750 whole entry): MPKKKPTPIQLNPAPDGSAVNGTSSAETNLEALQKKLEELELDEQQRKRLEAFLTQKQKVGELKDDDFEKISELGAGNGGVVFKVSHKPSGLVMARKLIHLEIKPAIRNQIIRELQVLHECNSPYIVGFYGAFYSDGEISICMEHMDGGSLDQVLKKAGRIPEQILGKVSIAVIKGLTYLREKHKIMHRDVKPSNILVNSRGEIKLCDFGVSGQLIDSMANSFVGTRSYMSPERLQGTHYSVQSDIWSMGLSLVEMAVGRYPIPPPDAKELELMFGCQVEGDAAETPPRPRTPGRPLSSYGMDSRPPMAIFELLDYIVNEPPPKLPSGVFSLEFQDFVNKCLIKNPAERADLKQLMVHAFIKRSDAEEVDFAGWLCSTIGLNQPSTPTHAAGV
Sequence of Serine/threonine-protein kinase PAK 2 (Homo sapiens) (Q13177 whole entry): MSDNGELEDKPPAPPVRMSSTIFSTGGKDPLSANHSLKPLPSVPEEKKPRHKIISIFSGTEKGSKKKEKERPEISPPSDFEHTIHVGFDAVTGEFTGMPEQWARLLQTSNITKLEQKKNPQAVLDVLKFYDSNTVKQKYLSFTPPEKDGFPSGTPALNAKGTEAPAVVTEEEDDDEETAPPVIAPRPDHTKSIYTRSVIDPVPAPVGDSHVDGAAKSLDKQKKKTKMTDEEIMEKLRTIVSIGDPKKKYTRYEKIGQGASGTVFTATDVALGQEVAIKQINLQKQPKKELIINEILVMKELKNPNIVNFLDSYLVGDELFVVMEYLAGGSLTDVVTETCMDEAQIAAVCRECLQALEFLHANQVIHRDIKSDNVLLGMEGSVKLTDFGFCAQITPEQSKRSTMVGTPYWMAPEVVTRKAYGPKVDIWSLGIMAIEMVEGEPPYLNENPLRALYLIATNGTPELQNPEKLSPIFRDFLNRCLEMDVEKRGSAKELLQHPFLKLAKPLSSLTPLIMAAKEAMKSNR

SMILES	inhibition [1] [%]	inhibition [2] [%]	inhibition [3] [%]	inhibition [4] [%]	inhibition [5] [%]	inhibition [6] [%]	inhibition [7] [%]	inhibition [8] [%]	inhibition [9] [%]	inhibition [10] [%]	inhibition [11] [%]	inhibition [12] [%]	inhibition [13] [%]	inhibition [14] [%]	inhibition [15] [%]	inhibition [16] [%]	inhibition [17] [%]	inhibition [18] [%]	inhibition [19] [%]	inhibition [20] [%]
CS(=O)(=O)CCNCc1ccoc1-c1ccc2ncnc(Nc3ccc(OCc4ccccc4)cc3)c2c1	4.29	1.46	2.49	1.28	2.65	1.95	2.79	2.37	3.29	-1.84	-0.88	-2.84	-0.82	-0.75	-2.34	-3.57	-0.05	-0.34	3.51	-5.6
COc1cccc(Nc2nccc(-c3cnn4ncccc34)n2)c1	63.2	3.11	29.1	11.1	57.6	6.23	30	5.37	24.6	1.55	3.21	2.05	2.16	1	2.62	1.1	1.63	8.25	5.51	1.43
COc1ccc(Nc2ncc(-c3ccccc3)o2)cc1OC	48.3	0.51	2.06	7.04	35.5	0.86	4.87	-0.13	2.73	-0.79	-5.3	0.24	1.35	0.18	0.91	-0.05	0.75	-8.21	-5.61	8.32
OCCCNc1nccc(-c2c(-c3ccc(F)cc3)nn3cc(C(F)(F)F)ccc23)n1	21.4	1.92	7.22	5.07	13.3	3.31	5.88	4.28	2.96	0.48	-0.53	6.37	5.57	2.56	2.03	2.17	3.68	-4.85	-5.58	8.72
CCS(=O)(=O)c1ccc(OC)c(Nc2ncc(-c3cccc(F)c3)o2)c1	19.2	4.98	5	8.05	16.1	3.31	8.63	5.69	8.4	-0.55	-0.44	9.43	11.2	1.97	2.27	6	9.2	7.29	9.85	-7.56
COc1ccc2ncn(-c3cc(O[C@H](C)c4ccccc4C(F)(F)F)c(C(N)=O)s3)c2c1	3.61	0.25	-0.57	1.05	4.03	1.43	22.5	0.2	18.8	0.64	13.1	-0.34	2.49	-1.58	-0.3	-2.52	0.02	-6.5	-1.3	-7.06
COc1cc(N2CCN(C(C)C)CC2)ccc1Nc1nc(Nc2cccc(F)c2C(=O)O)c2cc[nH]c2n1	10.1	4.86	2.88	4.85	9.35	5.23	9.21	5.03	9.11	-0.64	2.17	6.19	5.79	1.31	2.49	4.37	4.9	3.7	4.16	0.22
CS(=O)(=O)CCNCc1ccc(-c2ccc3ncnc(Nc4ccc(OCc5ccccc5)cc4)c3c2)o1	6.76	2.75	2.72	5.38	5.67	3.24	3.52	5.36	3.74	0.02	1.34	6.85	5.65	0.34	-0.94	3.86	3.33	3.91	2.57	-3.53
CN(c1ccc(NC(=O)NCCN2CCOCC2)cc1)c1ccnc(Nc2ccc(CS(C)(=O)=O)cc2)n1	14.7	5.04	7.12	3.82	7.42	7.84	18.8	6.91	13.6	-1.2	0.96	4.31	4.43	2.52	1.58	4.14	3.94	12.2	13.5	3.99
O=C1Nc2ccccc2/C1=C1\CCc2cc(O)ccc21	66.8	7.68	9.97	17.6	58.9	20.8	58.5	15.1	52.4	-4.52	-7.51	7.55	7.72	2.86	3.05	5.7	6.44	0.23	1.47	-1.41
CC1=C(C(=O)Nc2ccc3[nH]nc(C)c3c2)C(c2ccc(C(F)(F)F)cc2)CC(=O)N1 (stereo not given)	1.55	6.17	36.5	4.68	4.08	5.04	7.56	5.03	5.46	-1.47	-2.31	4.1	3.72	1.78	1.55	2.35	2.95	10.3	-2.13	-0.15
CS(=O)(=O)Nc1ccc(-c2ccc3c(NC(=O)C4CC4)n[nH]c3c2)cc1	34.1	3.68	2.95	6.49	20.9	4.89	11.3	5.64	9.06	-0.25	-2.98	3.5	5.34	1.62	1.36	3.41	4.16	-0.3	0.91	0.76
CS(=O)(=O)Nc1ccc(-c2cc(-c3ccccc3)cc(C(N)=O)c2N)cc1	16.6	3.57	2.74	0.77	10.4	0.24	0.83	-1.12	-0.76	-1.2	-0.88	4.98	4.78	-0.21	-0.16	0.92	3.38	1.42	0.16	-9.24
N#Cc1ccc2c(-c3ccnc(NC4CC4)n3)c(-c3ccc(F)cc3)nn2c1	46	0.85	3.35	6	30.2	0.26	1.31	1.49	1.55	-1.26	-1.31	-1.35	7.43	0.74	0.16	1.37	2.53	1.73	3.22	-5.39
